Holding throughout (conditions): concentration: 1 μM, replicates: in singlicate; n = 1
Experiment [1] deals with T1, YANK1.
T1 construct: gene STK32A

Experiment [2] deals with T2, YANK2.
T2 construct: gene STK32B

Experiment [3] concerns T3, YANK3.
T3 construct: gene STK32C

The subject of experiment [4] is T4, YES.
T4 construct: gene YES1

For experiment [5], the system named is T5, YSK1.
T5 construct: gene STK25

The test system of experiment [6] is T6, YSK4.
T6 construct: gene MAP3K19

The test system of experiment [7] is ZAK.
Experiment [8] relates to ZAP70.
Experiment [9] has as its system T7, p38-alpha.
T7 construct: gene MAPK14

Experiment [10] relates to T8, p38-beta.
T8 construct: gene MAPK11

In experiment [11] the test system is p38-delta.
In experiment [12] the test system is T9, p38-gamma.
T9 construct: gene MAPK12

Molecules are shown by their SMILES.

We go through 15 compounds from publication PMC5540273 (PLoS ONE, 2017).
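Note: KINOMEscan kinase panel screen.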

On to `CCS(=O)c1ccc(-c2coc3ccc(-c4nnc(C)o4)cc23)cc1` (stereo not drawn), for which the “%Inh” value in experiment [1] was 5%; in experiment [2] it was 11%; in experiment [3], 0%; in experiment [4], 0%; in experiment [5] it was 0%; in experiment [6], 15%. Also, the “%Inh” value in experiment [7] was determined as 8%; in experiment [8], 0%; in experiment [9], 0%; in experiment [10], 5%; in [11] it was 11%; in experiment [12], 0%.
Consider `O=C(Nc1n[nH]c2cc(-c3ccccc3F)ccc12)C1CC1` [SB-733371], for which the “%Inh” value in experiment [1] is listed as 0%; in experiment [2] it was 0%; in experiment [3], 0%; in experiment [4], 0%; in [5], 0%; in experiment [6], 87%. The “%Inh” value in experiment [7] is 0%; in [8] it was 0%; in experiment [9] it was 4%; in experiment [10] it was 9%; in [11] it was 0%; in [12] it was 19%.
Regarding `COC(=O)c1c(-c2ccccc2)c2cc(C)ccc2c(=O)n1Cc1ccccc1`, the “%Inh” value was found to be 0% in experiment [1]; 0% in [2]; 17% in experiment [3]; 0% in experiment [4]; 0% in experiment [5]; 0% in experiment [6]. The “%Inh” value worked out at 25% in experiment [7]; 0% in experiment [8]; 8% in [9]; 0% in experiment [10]; 21% in [11]; 0% in experiment [12].
With `Cc1c(Cn2c(C)nn3c(=O)cc(N4CCO[C@H](C)C4)nc23)cccc1C(F)(F)F` [GSK2373690], the “%Inh” value was determined as 11% in experiment [1]; 18% in [2]; 8% in experiment [3]; 10% in [4]; 6% in experiment [5]; 33% in experiment [6]. Also, the “%Inh” value in experiment [7] came out at 9%; in experiment [8], 0%; in experiment [9], 0%; in [10], 0%; in [11], 41%; in [12], 0%.
`CCn1c(-c2ccoc2)nc2cnccc21` [SB-733887]: the “%Inh” value in [1] is 0%; in experiment [2], 4%; in experiment [3] it was 27%; in experiment [4], 0%; in experiment [5], 12%; in experiment [6], 49%. For the same compound, the “%Inh” value stood at 34% in [7]; 0% in experiment [8]; 0% in experiment [9]; 0% in [10]; 25% in experiment [11]; 12% in experiment [12].
As for `O=C(Nc1n[nH]c2nc(-c3ccccc3)c(Cl)cc12)C1CC1` [SB-734909], the “%Inh” value in [1] turned out to be 17%; in experiment [2], 0%; in [3], 0%; in experiment [4], 0%; in [5], 0%; in [6], 85%. Moreover, the “%Inh” value in experiment [7] is on record as 14%; in experiment [8], 10%; in [9], 24%; in experiment [10] it was 39%; in experiment [11], 10%; in [12], 27%.
For the compound `Cc1ccccc1COc1cc(-n2cnc3cc(Cl)ccc32)sc1C(N)=O` [GW813349], the “%Inh” value is given as 14% in experiment [1]; 2% in experiment [2]; 35% in experiment [3]; 0% in [4]; 0% in experiment [5]; 10% in [6]. Moreover, the “%Inh” value in [7] is 0%; in experiment [8] it was 19%; in experiment [9], 0%; in [10], 5%; in experiment [11], 0%; in [12], 20%.
For the compound `COc1ccc(-c2cc3c(C)nc(N)nc3n([C@H]3CC[C@H](OCCO)CC3)c2=O)cn1`, the “%Inh” value in [1] was 14%; in [2] it was 0%; in experiment [3], 0%; in experiment [4], 0%; in experiment [5], 0%; in [6] it was 0%. The “%Inh” value in [7] was 1%; in experiment [8], 0%; in [9], 0%; in [10], 0%; in experiment [11], 13%; in experiment [12], 0%.
With `CCc1ccc(-c2ccc3c(c2)-c2nn(C)cc2S(=O)(=O)N3C)cc1`, the “%Inh” value is 0% in experiment [1]; 12% in experiment [2]; 0% in [3]; 0% in experiment [4]; 0% in experiment [5]; 0% in experiment [6]. The “%Inh” value in experiment [7] worked out at 0%; in experiment [8] it was 0%; in experiment [9], 0%; in experiment [10], 12%; in experiment [11] it was 22%; in experiment [12] it was 9%.
`COc1cc(Nc2nccc(N3CCC(NC(=O)C4COc5ccccc5O4)C3)n2)cc(OC)c1OC` (stereo not drawn) [GSK1379761]: the “%Inh” value in experiment [1] stood at 9%; in [2] it was 0%; in [3], 19%; in experiment [4], 27%; in experiment [5], 0%; in experiment [6], 8%. Further, the “%Inh” value in experiment [7] is listed as 14%; in experiment [8], 0%; in experiment [9], 26%; in experiment [10] it was 0%; in [11], 34%; in experiment [12], 39%.
In the case of `Nc1nc(-c2ccccc2F)c(-c2ccnc3ccccc23)s1` [GW560459], the “%Inh” value in experiment [1] worked out at 39%; in experiment [2], 8%; in experiment [3], 0%; in experiment [4], 0%; in [5] it was 13%; in experiment [6] it was 13%. The “%Inh” value in experiment [7] worked out at 17%; in experiment [8], 13%; in [9], 99.8%; in experiment [10], 0%; in experiment [11], 36%; in experiment [12], 0%.
In the case of `Nc1ncnc2c1ncn2-c1ccc(Cl)cc1` [AH2635], the “%Inh” value turned out to be 0% in experiment [1]; 0% in experiment [2]; 0% in [3]; 0% in experiment [4]; 0% in experiment [5]; 27% in [6]. For the same compound, the “%Inh” value in experiment [7] is on record as 0%; in [8] it was 0%; in experiment [9] it was 32%; in experiment [10], 0%; in experiment [11], 32%; in [12] it was 0%.
With `CCC(=O)c1c(-c2ccccc2)c2cc(Cl)ccc2c(=O)n1Cc1cc(S(C)(=O)=O)n(CC(F)F)n1`, the “%Inh” value in [1] was 0%; in [2], 8%; in experiment [3] it was 0%; in experiment [4] it was 0%; in experiment [5], 0%; in [6] it was 0%. Also, the “%Inh” value is recorded as 0% in [7]; 11% in [8]; 10% in [9]; 2% in experiment [10]; 19% in experiment [11]; 0% in [12].
`COc1cccc(C2=C(N(C)c3ccccc3)C(=O)NC2=O)c1` [SB-334865]: the “%Inh” value in experiment [1] turned out to be 0%; in experiment [2], 0%; in experiment [3] it was 2%; in experiment [4], 21%; in experiment [5] it was 8%; in experiment [6], 37%. Besides, the “%Inh” value came out at 20% in experiment [7]; 0% in experiment [8]; 14% in experiment [9]; 0% in [10]; 42% in experiment [11]; 0% in experiment [12].
For `COc1cc(Nc2ccnc3ccc(C(F)(F)F)cc23)cc(OC)c1OC` [GW577382], the “%Inh” value is listed as 4% in experiment [1]; 16% in experiment [2]; 44% in experiment [3]; 13% in [4]; 1% in [5]; 0% in experiment [6]. The “%Inh” value in [7] turned out to be 12%; in experiment [8], 0%; in experiment [9], 30%; in experiment [10], 25%; in [11], 4%; in [12], 0%.
